In the supplement of paper PMC9694430:
Structures can show the parent of a compound that is named as a salt.

Tests used:
Assay in all cases: thermal shift delta Tm vs DMSO control; higher = stronger stabilization (binding)
Conditions in all cases: 12.5 µM; protein concentration 2 µM
LOC_OS01G01410-cb001 = system: LOC_OS01G01410-cb001
How it was run: (§1)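 Purified, E. coli-expressed rice kinase domain constructs were tested by differential scanning fluorimetry in 96-well plates: 19.5 μl of 2 μM kinase in 100 mM potassium phosphate pH 7.5, 150 mM NaCl, 10% glycerol, 5 × SYPRO Orange, plus compound in DMSO. Fluorescence was read from 25°C to 95°C at 0.05°C/s. Melting temperatures came from Boltzmann fits, and the shift is the triplicate mean relative to protein with DMSO alone.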

LOC_OS01G02750-cb003 = system: LOC_OS01G02750-cb003
How it was run: as §1

LOC_OS01G10900-cb004 = system: LOC_OS01G10900-cb004
How it was run: as §1

LOC_OS01G13800-cb001 = system: LOC_OS01G13800-cb001
How it was run: as §1

LOC_OS01G14860-cb001 = system: LOC_OS01G14860-cb001
How it was run: as §1

LOC_OS01G21960-cb002 = system: LOC_OS01G21960-cb002
How it was run: as §1

LOC_OS01G39600-cb002 = system: LOC_OS01G39600-cb002
How it was run: as §1

LOC_OS01G48390-cb002 = system: LOC_OS01G48390-cb002
How it was run: as §1

LOC_OS01G51400-cb002 = system: LOC_OS01G51400-cb002
How it was run: as §1

LOC_OS01G52050-cb004 = system: T1, LOC_OS01G52050-cb004
T1 sequence (whole entry): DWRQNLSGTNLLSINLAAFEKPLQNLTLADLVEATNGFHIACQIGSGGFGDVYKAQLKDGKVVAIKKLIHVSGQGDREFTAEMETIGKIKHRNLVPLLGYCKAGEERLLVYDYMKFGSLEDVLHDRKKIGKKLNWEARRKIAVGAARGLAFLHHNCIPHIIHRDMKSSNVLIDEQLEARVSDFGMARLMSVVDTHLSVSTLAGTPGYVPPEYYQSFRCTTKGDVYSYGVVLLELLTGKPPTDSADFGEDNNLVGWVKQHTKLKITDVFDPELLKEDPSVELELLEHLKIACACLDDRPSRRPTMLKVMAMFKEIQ
How it was run: as §1

LOC_OS01G57100-cb003 = system: LOC_OS01G57100-cb003
How it was run: as §1

LOC_OS01G60330-cb001 = system: LOC_OS01G60330-cb001
How it was run: as §1

LOC_OS01G60700-cb002 = system: LOC_OS01G60700-cb002
How it was run: as §1

LOC_OS01G63280-cb003 = system: LOC_OS01G63280-cb003
How it was run: as §1

LOC_OS01G67340-cb003 = system: LOC_OS01G67340-cb003
How it was run: as §1

LOC_OS01G70970-cb002 = system: LOC_OS01G70970-cb002
How it was run: as §1

LOC_OS02G07810-cb001 = system: LOC_OS02G07810-cb001
How it was run: as §1

LOC_OS02G08530-cb003 = system: LOC_OS02G08530-cb003
How it was run: as §1

LOC_OS02G14120-cb001 = system: LOC_OS02G14120-cb001
How it was run: as §1

LOC_OS02G17970-cb001 = system: LOC_OS02G17970-cb001
How it was run: as §1

Structure (SMILES) | thermal shift delta Tm (LOC_OS01G01410-cb001) | thermal shift delta Tm (LOC_OS01G02750-cb003) | thermal shift delta Tm (LOC_OS01G10900-cb004) | thermal shift delta Tm (LOC_OS01G13800-cb001) | thermal shift delta Tm (LOC_OS01G14860-cb001) | thermal shift delta Tm (LOC_OS01G21960-cb002) | thermal shift delta Tm (LOC_OS01G39600-cb002) | thermal shift delta Tm (LOC_OS01G48390-cb002) | thermal shift delta Tm (LOC_OS01G51400-cb002) | thermal shift delta Tm (LOC_OS01G52050-cb004) | thermal shift delta Tm (LOC_OS01G57100-cb003) | thermal shift delta Tm (LOC_OS01G60330-cb001) | thermal shift delta Tm (LOC_OS01G60700-cb002) | thermal shift delta Tm (LOC_OS01G63280-cb003) | thermal shift delta Tm (LOC_OS01G67340-cb003) | thermal shift delta Tm (LOC_OS01G70970-cb002) | thermal shift delta Tm (LOC_OS02G07810-cb001) | thermal shift delta Tm (LOC_OS02G08530-cb003) | thermal shift delta Tm (LOC_OS02G14120-cb001) | thermal shift delta Tm (LOC_OS02G17970-cb001)
NC[C@@](O)(c1ccc(Cl)cc1)c1ccc(-c2cn[nH]c2)cc1 | 0.04 °C | 1.13 °C | 0.24 °C | 0.5 °C | 0.53 °C | 1.22 °C | -0.16 °C | 1.06 °C | 0.36 °C | 0.51 °C | 2.29 °C | 1.43 °C | 1.37 °C | 0.56 °C | 0.77 °C | 0.29 °C | 0.52 °C | 0.75 °C | 1.05 °C | 0.63 °C
CC(C)(CCCCCC(O)CCCCCC(C)(C)C(=O)O)C(=O)O | 0.55 °C | 0.54 °C | 0.09 °C | 0.41 °C | -0.23 °C | 0.39 °C | -0.54 °C | 0.29 °C | 0.29 °C | 0.02 °C | -0.51 °C | 1.18 °C | 0.87 °C | -0.01 °C | 0.52 °C | 0.21 °C | 0.4 °C | 0.32 °C | 0.05 °C | 0.59 °C
COc1ccc(-c2ccc3c(N4CCOC[C@@H]4C)nc(N4CCOC[C@@H]4C)nc3n2)cc1CO | 0.54 °C | 0.23 °C | 0.08 °C | 0.21 °C | 0 °C | -0.12 °C | -0.26 °C | 0.01 °C | -0.16 °C | 0.06 °C | 0.87 °C | 0.93 °C | 0.64 °C | -0.13 °C | -0.69 °C | 0.1 °C | 0.28 °C | 0.31 °C | -1.22 °C | -0.06 °C
Cc1ccc(CNc2ncnc3ccc(-c4ccc(CO)o4)cc23)o1 | 0.69 °C | 1.49 °C | 0.39 °C | -0.33 °C | 0.56 °C | 0.93 °C | 0.85 °C | 0.79 °C | 0.24 °C | 1.21 °C | 1.69 °C | 0.84 °C | 0.78 °C | 0.26 °C | -0.04 °C | 0.37 °C | 0.27 °C | 1.61 °C | 3.01 °C | 1.11 °C
COc1ccc(S(=O)(=O)N(C(C)=O)c2ccccc2/C=C/c2cc[n+]([O-])cc2)cc1 | -0.1 °C | 0.48 °C | 0.77 °C | 0.64 °C | 0.58 °C | 0.67 °C | -0.39 °C | 0.12 °C | -0.08 °C | 0.02 °C | 1.85 °C | 0.75 °C | 0.63 °C | 0.55 °C | -0.3 °C | 0.2 °C | 1.33 °C | 0.62 °C | 2.16 °C | 1.01 °C
O=C1NC(=O)/C(=C/c2ccc3c(c2)OC(F)(F)O3)S1 | 0.72 °C | 0.45 °C | 0.16 °C | 0.44 °C | 0.39 °C | 1.11 °C | 0.17 °C | 0.77 °C | 0.53 °C | 0.79 °C | 2.63 °C | 0.63 °C | 1.33 °C | 0.41 °C | 0.47 °C | 0.52 °C | 1.34 °C | 0.96 °C | -0.18 °C | 0.93 °C
Cc1ccc(NC(=O)c2ccc(CN3CCN(C)CC3)cc2)cc1Nc1nccc(-c2cccnc2)n1 [Imatinib Mesylate (STI571)] | 1.08 °C | 0.88 °C | 1.18 °C | 0.6 °C | 0.15 °C | 0.23 °C | 0.07 °C | 0.86 °C | 0.08 °C | 0.02 °C | 1 °C | 0.66 °C | 0.7 °C | 0.06 °C | -0.58 °C | -0.12 °C | 0.51 °C | 1.09 °C | 0.52 °C | 0.04 °C
Cc1ccc(NC(=O)c2ccc(CN3CCN(C)CC3)cc2)cc1Nc1nccc(-c2cccnc2)n1 [Imatinib (STI571)] | 0.68 °C | 0 °C | 1.47 °C | -0.47 °C | 0.24 °C | -0.24 °C | -0.27 °C | 1.69 °C | 0.14 °C | 0.62 °C | 1.6 °C | 0.71 °C | 0.95 °C | 0.65 °C | 0.52 °C | 0.38 °C | 0.18 °C | 1.39 °C | 1.22 °C | 0.21 °C
COc1ccc2c(c1)[C@]1(C[C@H]1c1ccc3c(/C=C/c4ccc(CN5C[C@@H](C)O[C@@H](C)C5)cc4)n[nH]c3c1)C(=O)N2 | 1.94 °C | 8.4 °C | 1.53 °C | -0.69 °C | 1.2 °C | 0.67 °C | 2.15 °C | 1.77 °C | 1.27 °C | 4.31 °C | 2.82 °C | -0.26 °C | 0.64 °C | 1.2 °C | 2.12 °C | 2.01 °C | -0.49 °C | 1.45 °C | 7.54 °C | 0.31 °C
Cc1cc(F)c(Nc2ncnc3cc(OCc4ccccc4)ccc23)cc1O | 0.8 °C | 2.62 °C | 0.6 °C | 0.61 °C | 0.45 °C | 1.56 °C | 1.09 °C | 1.2 °C | 0.81 °C | 0.77 °C | 1.8 °C | 0.94 °C | 2.58 °C | 1.25 °C | 0.41 °C | 0.6 °C | 1.36 °C | 1.46 °C | 0.86 °C | 1.59 °C
O=c1ncn2nc(Sc3ccc(F)cc3F)ccc2c1-c1c(Cl)cccc1Cl | 0.07 °C | 0.77 °C | 0.61 °C | 0.23 °C | 0.42 °C | 0.49 °C | -0.38 °C | 0.32 °C | 0.15 °C | 0.02 °C | 1.7 °C | 0.91 °C | 0.86 °C | 0.47 °C | -0.29 °C | 0.12 °C | 0.79 °C | 0.67 °C | 0.31 °C | 0.56 °C
